Screening data from PubChem.
NPSR antagonist: qHTS Assay for Antagonists of the Neuropeptide S Receptor: cAMP Signal Transduction; Q6W5P4; Potency, µM (top dose mostly 38.3 µM), inactives show at the highest dose activity change, negative = inhibition, most hits filed as inhibitors; 1% of 220,000 active; CHO-NPSR cells, cAMP TR-FRET, antagonist mode; note: nearly all actives have a fitted effect of over 50% in size
Target sequence (Q6W5P4 whole entry, looked up): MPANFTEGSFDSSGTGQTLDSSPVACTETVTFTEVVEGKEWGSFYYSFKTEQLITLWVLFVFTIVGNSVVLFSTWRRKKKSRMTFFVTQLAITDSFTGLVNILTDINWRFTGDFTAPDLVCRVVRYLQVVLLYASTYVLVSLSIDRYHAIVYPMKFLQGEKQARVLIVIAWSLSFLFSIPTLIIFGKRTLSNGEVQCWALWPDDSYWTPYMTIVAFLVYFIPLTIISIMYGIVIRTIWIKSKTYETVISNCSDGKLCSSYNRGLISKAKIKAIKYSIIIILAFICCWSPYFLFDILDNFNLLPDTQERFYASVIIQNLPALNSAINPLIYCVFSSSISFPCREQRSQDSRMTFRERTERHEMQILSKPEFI
ERK EGF inh: qHTS Assay for Inhibitors of the ERK Signaling Pathway using a Homogeneous Screening Assay; Stimulation with EGF. Potency, µM (series often up to 11.5 µM), for the others: at the highest dose activity change, negative = inhibition, hits mostly inhibitors. 0.41% of 130,000 active. AID 1454, 2008. HEK293-V1b, EGF-stimulated phospho-ERK AlphaScreen;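 note: plate controls were stimulated vehicle wells for no effect and unstimulated vehicle basal for full effect; nearly all actives have a fitted effect of over 55% in size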
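V1b-HEK293, 1% FBS o/n; cpd 30 min 37C; EGF 25 nM final, 5 min; lyse 10 min; AlphaScreen beads 5 h RT. Normalized DMSO basal vs EGF max; Hill AC50.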
IMPase Li cell: qHTS Assay for Identifying the Cell-Membrane Permeable IMPase Inhibitors: Potentiation with Lithium; AID 1457, 2008; 0.35% of 210,000 active; Potency, µM (top dose mostly 59.4 µM), for inactives: at the highest dose activity, negative = IMPase inhibition, hits mostly inhibitors; CHO-M1 cells, IP1 TR-FRET (IP-One), carbachol + lithium;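 note: IP1 builds up when IMPase is blocked and the TR-FRET signal falls; plate controls were basal vehicle for no effect and high inhibitor control for full effect; nearly all actives have a fitted effect of over 50% in size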
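Readout is a homogeneous TR-FRET IP1 immunoassay (Ex 320, Em 665 and 620), where raised cytosolic IP1 lowers signal. Cells were CHO-M1 treated 30 min at 37C with test compounds plus a little lithium; AC50 values came from Hill-equation fitting.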
Numbers without * were called inactive; ? = inconclusive; nt = no result shown; [ ] = dose if it differs, or a comment. The entries come from a sample that favours hits as a whole. Calls come from the whole dose curve; as a rule, active = well fitted curve in the direction sought with a large enough effect; inconclusive = small, poorly fitted or top-dose-only effect, or another doubt; inactive = no such curve, though single readings can be large; an effect the other way counts as inactive or inconclusive. Unless noted, % is set by controls: 0 for no effect and ±100 for the full control effect; potency is the fitted concentration of half-maximal effect.

SMILES	NPSR antagonist	ERK EGF inh	IMPase Li cell
CCOC(=O)c1c(-c2ccc(C)c(C)c2)csc1NC(=O)C1CC=CCC1C(=O)O (stereo not drawn)	10µM*	nt	16.5%[38.3 µM]
Nc1nc(C(=O)O)c(N=Nc2ccccc2)c(=O)[nH]1	nt	nt	-5.2%
COc1ccc(C(=O)c2ccc(Cl)cc2)cc1	-5.2%[46.1 µM]	nt	-14.0%[38.3 µM]
COC(=O)c1cn(-c2ccccc2)nc1-c1ccc(OC)cc1	-19.1%	5.5%	13.0%
O=C(N/N=C/c1sc(N2CCOCC2)nc1-c1ccccc1)c1ccccc1O	-20.0%	?	21.9%
Brc1cc(Br)c2nc(-c3cccs3)ccc2c1	25.5%[46.1 µM]	nt	10µM*
COc1ccc(/C=N/NC(=O)c2cccnc2)cc1COc1ccc([N+](=O)[O-])cc1	-3.5%	22.4µM*	nt
O=C(Nc1nnc(C2CCCCC2)s1)c1ccc(Br)s1	?	nt	10µM*
N#CCCn1c(=O)c(-c2ccc(Cl)cc2)nc2cnc(N3CCNCC3)nc21	nt	nt	3.7%
O=C(CSc1cccc2cccc(Cl)c12)OCC(=O)N1CCN(C(=O)c2ccco2)CC1	-12.6%[46.1 µM]	nt	10µM*
COc1ccc(-c2cc(=O)[nH]c(=S)[nH]2)cc1	-6.5%	3.2%	-2.6%
O[C@@H](c1cc(-c2ccccc2)nc2c1ccc1ccccc12)C1CCCCN1 (stereo partly drawn)	nt	nt	-5.3%
N#Cc1c2c(c(-c3ccccc3Cl)[nH]c1=S)CCCC2	?	-9.6%	10µM*
CCOC(=O)CNc1oc(-c2ccccc2)nc1-c1ccccc1	nt	-3.3%	16.2%
COc1ccccc1Cn1c(=S)[nH]c2cc(C(=O)NCCN3CCOCC3)ccc2c1=O	-27.6%[46.1 µM]	nt	nt
Cc1ccc2ccccc2c1[N+](=O)[O-]	nt	nt	-4.1%
C[C@H](Cc1ccccc1)Nc1ncnc2c1ncn2[C@@H]1O[C@H](CO)[C@H](O)[C@H]1O	9.6%[46.1 µM]	0.7%	6.9%
COc1cccc(CNc2ncnc3cc(OC)c(OC)cc23)c1	-14.2%[46.1 µM]	nt	9.5%[38.3 µM]
COc1ccc(CCNC(=O)CCCOc2ccc(C)cc2)cc1OC	7.6%	-1.1%	-0.2%
OC[C@@H]1O[C@H](n2cnc3c(/C=C(\O)c4ccccc4)ncnc32)[C@H](O)[C@@H]1O	nt	nt	13.8%
Cc1cc(C(=O)OCC(=O)c2ccc(Br)s2)no1	?	nt	6.31µM*
COc1ccc2c(c1)C(=O)[C@@H](OC(=O)NCCOc1ccccc1)[C@H](c1ccc(OC)c(Br)c1)O2	nt	-11.9%	-1.5%
CCN(CC)c1ccc(/C=N/N2CCN(Cc3cccc4ccccc34)CC2)c(O)c1	?	nt	12.3%[38.3 µM]
COc1ccc(-c2csc(NC(=S)NC(=O)/C=C/c3ccco3)n2)cc1Br	?	5.7%[57.5 µM]	nt
COC(=O)[C@H](Cc1ccccc1)NC(=O)O[C@@H]1C(=O)c2cc(OC)ccc2O[C@H]1c1cccc(OC)c1	nt	9.1%	-12.9%
SMILES	NPSR antagonist	ERK EGF inh	IMPase Li cell
CCc1c(C(=O)O)[nH]c2ccc(Br)cc12	?	nt	10µM*
O=C1c2cccc3cccc(c23)C(=O)N1CCN1CCN(CC(O)COCc2ccc(Cl)cc2)CC1 (stereo not drawn)	8.3%	31.6µM*	9.8%
Cc1ccc(C(=O)Nc2c(-c3cccs3)c(=O)c3ccccc3n2C)cc1	-0.4%[46.1 µM]	nt	11.5%[38.3 µM]
C[C@@]12CC[C@@H]3[C@H](CCC4=CC(=O)CC[C@]43C)[C@@H]1CC[C@@H]2C(=O)COS(=O)(=O)c1ccc(Br)cc1	nt	nt	-16.3%
NC(N)=NS(=O)(=O)c1ccc(NC(=S)NC(=O)c2ccccc2)cc1	6.0%	5.6%[57.5 µM]	nt
CCN(CC)CCCC(C)Nc1c2ccc(Cl)cc2nc2ccc(OC)cc12 (stereo not drawn)	10µM*	3.1%	38.0%
COc1ccc2nc(SC)c(C#N)cc2c1	?	5.0%	11.2µM*
C/C(N)=C(/C#N)C(=O)COC(=O)c1ccncc1	1.9%[46.1 µM]	nt	0.6%[38.3 µM]
CS(=O)(=O)Nc1cccc(-c2nc(NCc3ccccc3)c3ccccc3n2)c1	nt	nt	24.8%
Cn1c(=O)c2c(nc(N/N=C\c3ccccc3C(=O)O)n2C)n(C)c1=O	nt	nt	-7.8%
O=C(O)CCc1ccc(-c2ccccc2)[nH]1	nt	nt	-2.4%
COc1ccc(N2CCN(CCNC(=O)c3ccc4c(c3)[nH]c(=S)n3c5ccccc5nc43)CC2)cc1	-20.4%	41.8%	14.1µM*
CCCc1nc(SCC(=O)Nc2cc(C)on2)c2ccccc2n1	29.7%[46.1 µM]	nt	?
CN(C)CCCSc1ccccc1NC(=O)/C=C\c1ccccc1	nt	-4.6%	15.7%
CCN(CC)c1ccc(N=Nc2ncn[nH]2)cc1	-16.8%	7.0%	10.8%
CCOC(=O)c1sc(=NC(=O)COc2ccc(Cl)cc2)n(C)c1C	-27.8%	1.7%	4.5%
C=C1CC[C@H](O)C/C1=C/C=C1\CCC[C@]2(C)C([C@H](C)CC[C@@H](O)C(C)(C)O)CC[C@@H]12 (stereo partly drawn)	nt	nt	-8.2%
Cc1cc(F)ccc1S(=O)(=O)Nc1ncnc2sc3c(c12)CCC3	-13.8%	0.9%[57.5 µM]	-5.2%
CCC[C@@H]1C[C@@]1(CCC)[C@@H](NC(=O)Oc1ccccc1)c1ccc(C(=O)OC)cc1	nt	1.7%	3.5%
N#CCCn1c(=O)cnc2cnc(Nc3ccccc3)nc21	nt	3.3%	-0.9%
NNC(=O)c1ccc(COc2ccccc2)cc1	20.1%	-5.8%	-1.2%
COc1ccc(C(=O)N2CCC3(CC2)CN(C(=O)Nc2cccc(C#N)c2)C3)cc1	nt	0.1%	-0.4%
COc1cc(C(=O)Oc2c(CN3CCOCC3)cc(Cl)c3cccnc23)cc(OC)c1OC	-26.2%[46.1 µM]	nt	13.8%[38.3 µM]
CC1=CC[C@@]2(CO)COC(c3ccccc3O)C1C2 (stereo partly drawn)	nt	-7.5%	10.1%
COc1ccc2[nH]cc(CCNc3nc(-c4cccnc4)nc4ccccc34)c2c1	nt	nt	21.7%
SMILES	NPSR antagonist	ERK EGF inh	IMPase Li cell
CN1CC(O)C2=CC(=O)C(=O)C=C21 (stereo not drawn)	nt	nt	6.8%
CC1CCN(C2=C(NS(=O)(=O)c3ccccc3)C(=O)c3ccccc3C2=O)CC1	-32.1%	17.8µM*	nt
O=C(Nc1cccc(Cl)c1)c1cc(N=Nc2ccc([N+](=O)[O-])cc2Cl)ccc1O	?	14.1µM*	nt
Cc1cc(O)c(C=O)c2c1C(=O)Oc1c(COC(=O)/C=C/C(=O)O)c(O)c(C(=O)O)c(C)c1O2	nt	-5.5%	-20.8%
O=C1C2CCC(C2)[C@@H]2CCCCN12 (stereo partly drawn)	nt	nt	3.0%
Cc1ccc(C(=N)c2ccccc2Cc2cccc3ccccc23)c2ccccc12	nt	nt	-2.3%
O=C(Cn1nc(-c2ccccc2)c2ccccc2c1=O)Nc1ccc2c(c1)nc1n2CCOC1	-20.1%[46.1 µM]	nt	-5.9%[38.3 µM]
CN(C=[N+](C)C)c1cccc2c1C(=O)c1ccccc1C2=O	6.0%[46.1 µM]	17.8µM*	11.1%
CSc1cccc(NC(=S)N(CCCN2CCCC2)Cc2cccn2Cc2ccc(Cl)cc2)c1	5.01µM*	-3.1%	20.5%
CC(C)=C1CCC(C)CC1=O (stereo not drawn)	nt	nt	9.8%
O=c1cnc2cncnc2n1Cc1ccccc1Cl	nt	nt	9.8%
COC(=O)[C@@H](c1ccccc1Cl)N1CCc2sccc2C1	nt	nt	15.7%
Clc1ccccc1-c1ccc2ncnc(NC3CCNCC3)c2c1	nt	nt	3.0%
CN(C)CCC(=O)[C@@]1(O)CC[C@H]2[C@H]3CC=C4C[C@@H](O)CC[C@]4(C)[C@H]3CC[C@]21C	nt	nt	-5.1%
CC1=NOC(=O)/C1=C\c1ccc(-c2ccccc2Br)o1	10µM*	13.0%	7.08µM*
CCOC(=O)c1c(CSC(=N)N)n(-c2ccc(C)cc2)c2cc(Br)c(OC(C)=O)cc12	10µM*	nt	7.6%[38.3 µM]
